Source: PubChem BioAssay (National Center for Advancing Translational Sciences (NCATS))
The list is not random: actives were taken first. Their share in the collection is about 12%.
PI5P4K alpha inh: blocks human PI5P4K alpha kinase activity | AID 652105 | 330,000 tested, 1.2% active | max response, % | PI5P4Kalpha enzyme, ADP-Glo luminescence, 60 min; stronger effect = lower value | P48426; active means max response of -50% or lower; inconclusive means between -30% and -50%; inactive means -30% or higher; further: value at the top dose of about 77 µM; on the % scale 0 is the no-effect control and ±100 the full control effect
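Controls without substrate or without enzyme flank wells where PI5P4Kalpha converts substrate using 5 microM ATP (final). Incubation lasts 60 minutes at room temperature; ADP formed is read by ADP-Glo luminescence.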
BAZ2B block: BAZ2B (human) inhibition; Q9UIF8; AID 504333; 360,000 tested, 4.4% active; AlphaScreen BAZ2B-H3K14Ac peptide displacement; Potency, µM (doses to about 114 µM), for the others: at the highest dose activity change, negative = inhibition, usual class: inhibitors; further: potency means the concentration at half of the fitted maximal effect; on the % scale 0 is the no-effect control and ±100 the full control effect; nearly all actives have a fitted effect of over 60% in size
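AlphaScreen displacement: compounds (up to 110uM) incubated 30 min at room temperature with a preformed 50 nM BAZ2B/50 nM biotinylated H3K14Ac peptide complex in PBS pH 7.4 with Tween-20. Donor and acceptor beads at 10 ug/mL final added, 20 min light-protected before reading.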
G9a block: blocks human histone lysine methyltransferase G9a; Q96KQ7; G9a H3K9 monomethylation, AlphaScreen, 2 h; Potency, µM (top dose mostly 102 µM), without a hit: at the top dose activity, negative = inhibition, most hits filed as inhibitors; 350,000 tested, 8.8% active; AID 504332; further: potency means the concentration at half of the fitted maximal effect; on the % scale 0 is the no-effect control and ±100 the full control effect; nearly all actives have a fitted effect of over 75% in size
Target sequence (Q96KQ7 913-1193 limits assumed): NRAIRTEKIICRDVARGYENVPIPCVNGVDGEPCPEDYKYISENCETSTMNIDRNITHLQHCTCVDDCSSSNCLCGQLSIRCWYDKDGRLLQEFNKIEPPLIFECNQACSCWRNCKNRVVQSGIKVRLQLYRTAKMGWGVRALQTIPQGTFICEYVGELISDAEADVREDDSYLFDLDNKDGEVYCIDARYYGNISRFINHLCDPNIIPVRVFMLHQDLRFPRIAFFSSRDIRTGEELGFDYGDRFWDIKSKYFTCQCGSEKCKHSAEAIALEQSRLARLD
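AlphaScreen read-out: biotin-H3K9 peptide (500 nM) methylation by 20 nM enzyme with 20 uM SAM, 2 h at room temperature after 15 min compound preincubation; anti-monomethyl H3K9 antibody plus donor/acceptor beads, 10 min dark.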
JMJD2A Tudor: inhibitors of human JMJD2A Tudor domain. 390,000 tested, 4.4% active. AlphaScreen JMJD2A-Tudor / H3K4me3 peptide binding. AID 504339. Potency, µM (highest dose often 114 µM), for inactives: at the top dose activity change, negative = inhibition, usual class: inhibitors; further: potency means the concentration at half of the fitted maximal effect; on the % scale 0 is the no-effect control and ±100 the full control effect; nearly all actives have a fitted effect of over 50% in size
PLK1 PBD inh: PLK1 (human) polo-box domain binding inhibition | P53350 | Plk1 PBD binding of FITC phosphopeptide, fluorescence polarization | Potency, µM, inactives show max response, negative = inhibition, most hits filed as inhibitors | 360,000 tested, 2.8% active; further: potency means the concentration at half of the fitted maximal effect; series mostly up to about 57 µM; on the % scale 0 is the no-effect control and ±100 the full control effect; nearly all actives have a fitted effect of over 65% in size
HP1b chromo inh: HP1-beta chromodomain-methylated histone interaction inhibition; AlphaScreen HP1-beta / biotin-H3K9me3 peptide binding; Potency, µM (series often up to 114 µM), for the others: at the top dose activity change, negative = inhibition, usual class: inhibitors; 390,000 tested, 0.56% active; AID 540317; further: potency means the concentration at half of the fitted maximal effect; nearly all actives have a fitted effect of over 70% in size
Target sequence (P83916 whole entry, looked up): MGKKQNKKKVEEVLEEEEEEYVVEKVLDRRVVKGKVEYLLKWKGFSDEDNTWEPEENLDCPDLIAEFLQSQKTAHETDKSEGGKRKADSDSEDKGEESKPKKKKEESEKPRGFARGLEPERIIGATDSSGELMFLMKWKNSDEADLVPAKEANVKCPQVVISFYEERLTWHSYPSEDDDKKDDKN
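Compound inhibition of the preformed complex between 50 nM HP1-beta and 50 nM biotinylated H3K9me3 peptide was read by AlphaScreen. Buffer was PBS pH 7.4 with 0.01% Tween-20. Incubations ran 30 min at room temperature, with 10 ug/mL donor/acceptor beads.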
* = called active by the depositor; ? = inconclusive; · = no result given; [ ] = another dose, or the depositor's remark. Unless noted, the call rests on the fitted dose curve; in most records, active means well fitted curve in the direction sought with a large enough effect; inconclusive means small, poorly fitted or top-dose-only effect, or another doubt; inactive means no such curve, though single readings can be large; an effect the other way counts as inactive or inconclusive.

SMILES	PI5P4K alpha inh	BAZ2B block	G9a block	JMJD2A Tudor	PLK1 PBD inh	HP1b chromo inh
COC(=O)C(Cc1ccccc1)NC(=O)CNS(=O)(=O)c1ccc(Br)cc1 (stereo not drawn)	0.5	5.4%	25.5%	-4.7%	-8.3%	3.4%
O=C(CC(=O)c1ccccc1O)c1ccc(F)cc1	·	?	2.2%	-19.9%	-1.8%	29.3%
CCCC(=O)NCc1ccccc1Cl	2.1	-0.4%	8.4%	-4.1%	0.7%	27.2%
O=S(=O)(NCC1CCCO1)c1ccc(Br)s1 (stereo not drawn)	-4.6	6.0%	-4.9%[59 µM]	-9.4%	0.0%	14.3%
O=C(Cc1cccc2c(=O)cc(-c3ccccc3)oc12)OCCN1CCOCC1	2.4	·	·	·	-5.0%	·
Cc1cccc(-n2c(SCC(N)=O)nnc2-c2ccccn2)c1C	0.7	17.8µM*	-37.1%	79.4µM*	-0.8%	12.8%
CCCOc1ccc(/C=N/Nc2ccccc2[N+](=O)[O-])c(OCCC)c1	0.7	2.51µM*	8.91µM*	14.1µM*	-1.8%	22.4µM*
CN(CC(=O)Nc1cc(S(=O)(=O)N2CCCC2)ccc1Cl)Cc1nc2ccccc2c(=O)[nH]1	4.5	·	·	-25.0%	-7.4%	21.8%
Cc1cc(F)ccc1C(O)c1ncc(-c2cccc(OCc3ccccc3)c2)[nH]1 (stereo not drawn)	1.0	·	·	·	-3.3%	·
Nc1nc(=S)c2ncn([C@@H]3O[C@H](CO)[C@@H](O)[C@H]3O)c2[nH]1	-77.0*	?	1.78µM*	5.01µM*	21.2µM*	?
O=C1C=CC(=O)N1c1ccccn1	-2.6	·	·	89.1µM*	-14.1%	?
COc1cc(/C=C2\SC(N)=NC2=O)ccc1OCC(=O)Nc1ccccc1C	-10.5	-26.0%	6.0%[59 µM]	-29.0%	-3.7%	12.2%
CC(C)Oc1ccc(CNC(=O)c2ccc(CN3CC(=O)N4CCCCC4C3=O)cc2)cc1 (stereo not drawn)	·	0.0%	1.8%[59 µM]	-21.1%	·	49.7%
COc1ccc(CC(=O)NCCc2sc(-c3ccc(Cl)cc3)nc2C)cc1OC	·	-7.4%	14.9%[59 µM]	-23.0%	·	17.1%[57 µM]
COc1cccc(OC)c1OCCCCCCN1CCN(C)CC1	0.2	2.6%	-5.3%[2.33 µM]	-14.1%	-1.3%	40.6%
COc1ccc(-n2cc(CNCCc3cnc[nH]3)c(-c3cccc(F)c3)n2)cc1	1.8	50.1µM*	-45.7%	?	-13.5%	2.4%
CC(c1ccccc1)n1c(S(=O)(=O)O)nc2ccccc21 (stereo not drawn)	-67.1*	1.7%	-7.1%	-28.3%	-24.7%	37.3%
COCCCNC(=O)c1c(NC(=O)c2cc(=O)c3ccccc3o2)sc2c1CCCC2	·	23.8%	23.0%[59 µM]	-9.0%	·	54.6%
CCc1n[nH]c(=S)n1/N=C/c1cc(OC)cc([N+](=O)[O-])c1O	-57.1*	13.8%	7.94µM*	5.01µM*	?	?
C/C(=C\C(=O)c1ccc(C)o1)Nc1ccc2c(c1)OCO2	·	?	?	?	-5.1%	-21.1%
CCOC(=O)[C@]12CCC=C1N(CCC1=CCCCC1)C(=O)[C@H](CC(=O)N1CCOCC1)C2	-1.4	·	·	·	-2.1%	·
C#CCOc1ccc(/C=C2/C(=O)N(c3ccc(S(N)(=O)=O)cc3)N=C2C)cc1OC	-21.8	·	·	·	1.19µM*	·
O=C1C2CC=C(Cl)CC2C(=O)N1c1ncn[nH]1 (stereo not drawn)	-3.4	56.2µM*	?	89.1µM*	-15.8%	39.1%
O=C(CSc1nnc(COc2ccc(Cl)cc2)o1)Nc1ccc(N2CCOCC2)cc1	-9.7	4.0%	31.6µM*	-6.2%	-2.7%	15.4%
CC1Cn2cc(C(=O)Nc3ccccc3C(F)(F)F)c(=O)c3c(Cl)ccc(c32)O1 (stereo not drawn)	·	5.5%	9.8%[12.7 µM]	-19.2%	·	15.5%
SMILES	PI5P4K alpha inh	BAZ2B block	G9a block	JMJD2A Tudor	PLK1 PBD inh	HP1b chromo inh
CCn1nnc(C(=O)O)c1C(=O)O	·	?	?	20µM*	-7.9%	-0.3%
CC(C)(C)NC(=O)C(c1ccncc1)N(Cc1ccc(F)cc1)C(=O)c1ccc(-c2ccccc2)[nH]1 (stereo not drawn)	-1.7	?	28.2µM*	?	-8.9%	-5.8%
C=CCn1c(CSc2nc3ccccc3s2)n[nH]c1=S	3.8	10.3%	4.47µM*	50.1µM*	-17.8%	4.4%
CN1C(=O)/C(=N\OC(=O)c2ccccc2Cl)c2ccccc21	-2.2	?	?	-9.0%	2.67µM*	49.3%
CC1=C(c2ccc(C)c(C)c2)S(=O)(=O)N=C1N1CCC(C(=O)N2CCC(C)CC2)CC1	·	0.0%	6.1%[59 µM]	-2.3%	·	56.9%
CC(=NNC(=S)N1CCCC1)c1ccccn1	-14.4	·	·	·	23.8µM*	·
COc1ccc(C(C#N)N2CCC(c3ccccc3)=N2)cc1 (stereo not drawn)	-2.7	2.3%	35.5µM*	3.5%	-19.4%	59.3%
O=C(CSc1nccc(=O)[nH]1)c1ccccc1Br	·	-18.0%	7.94µM*	-1.3%	-29.6%	1.2%
CCCCCC(=O)N/N=C(\C)c1ccccn1	19.2	-33.4%	?	-19.4%	1.2%	42.8%
O=C(NNC(=O)c1cc(O)c(O)c(O)c1)NC1CCCCC1	-9.3	56.2µM*	1.58µM*	10µM*	?	-29.9%
O=c1oc2ccccc2cc1-c1cn2cc(Cc3ccccc3F)sc2n1	·	-0.1%	17.5%[59 µM]	4.5%	·	29.5%
COc1cc(OC)cc(C(=O)NC(=S)Nc2nnn(C)n2)c1	-27.2	?	10µM*	?	?	?
C(=C\c1ccccc1)/CN1CCN(C(c2nnnn2Cc2ccccc2)C2CC2)CC1 (stereo not drawn)	0.8	·	·	·	2.9%	·
COc1cc(C(=O)NC2CC(C)(C)Cc3c2cnn3-c2ccccc2)cc(OC)c1OC (stereo not drawn)	-4.2	-3.8%[57.1 µM]	17.6%	?	29.9µM*	-21.1%[57 µM]
COC(=O)c1ccc(Cn2ncc3c4sc(C)cc4n(C)c3c2=O)cc1	·	·	·	-15.8%	·	·
COc1cc(/C=N/NC(=O)NC2CCCCC2)ccc1O	0.2	-11.8%	-26.5%	-14.1%	2.8%	26.8%
